The source of these data is PubChem BioAssay (NCI).

Compounds without any hit were thinned out: in the full panel of roughly 83,000, 20% have a hit.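 Cells were grown in 96-well plates and exposed to the test compound at a single concentration for 48 hours; results are reported as percent growth, with values below 10 considered active.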 A number with no mark means an inactive call. Activity calls are given as the source filed them.

The subject of this experiment is HL-60(TB) leukemia. In words: NCI-60 one-dose screen, 48 h (100 = growth as untreated, 0 = no growth, -100 = all killed). The conditions noted are these: 10 µM unless noted.
In the case of `COc1ccc2cc(-c3ccnc4c(N=Nc5ccc(Cl)cc5)c(N)nn34)ccc2c1`, the growth is 98.8%.

Turning to `Nc1[nH]nc2nc(-c3ccccc3)n3c4ccccc4nc3c12`, the growth was 97.5%.

`COc1ccc(C(=O)c2sc3nc4c(c(-c5cccnc5)c3c2N)CCCC4)cc1OC`: the growth was 86.6%.

`COc1ccc(N(C)c2nc(Cl)nc3cnn(C)c23)cc1`: the growth is -4.95% (active).

Regarding `O=c1[nH]c(Nc2ccc(S(=O)(=O)O)cc2)nc2nc(Nc3ccc(NC(=S)Nc4ccccc4)cc3)nc(-c3ccc(O)cc3O)c12`, the growth is 120%.

With `O=C1N=c2ccccc2=C1c1sc(=S)n(C2CC(=O)N(c3ccc(Cl)cc3)C2=O)c1O` (stereo not given), the growth was 101%.

Regarding `CCN(CC)CCCNc1cc(OC)cc2nc3cc(Cl)ccc3nc12`, the growth was -9.05% (active).

Regarding `O=C(Nc1cccc(-n2cc(-c3ccncc3)c(-c3ccc(O)c(Cl)c3)n2)c1)c1ccc(N2CCOCC2)c(C(F)(F)F)c1`, the growth was -10.6% (active).

`COc1ccc2nc(NC(=O)Nc3c(F)cccc3F)sc2c1`: the growth is 79.1%.

Consider `O=C1NC(=C(Cl)Cl)/C(=N/S(=O)(=O)N2CCCCC2)N1`, for which the growth is -70.3% (active).

As for `COc1cc(C2C=C(c3ccc(Cl)c(Cl)c3)N=C3SC(C)=CN32)cc(OC)c1OC` (stereo not given), the growth was 61.6%.

For `CN(C)c1ccc(/C=N\Nc2cc(=O)[nH]c3ccc(Cl)cc23)cc1`, the growth was 98.2%.

Consider `CCC1=C(c2ccc(OC)cc2)C(C)(C)Oc2cc(O)c(CN3CCCC3)cc21`, for which the growth was 85%.

In the case of `CCC(N)(C(=O)O)c1ccc(F)cc1` (stereo not given), the growth was 87.1%.

In the case of `CCOC(=O)c1cc2oc(/C=C/c3cc(=O)c4cc(Cl)ccc4o3)cc2[nH]1`, the growth is 93%.

On to `Cc1cc(Cl)ccc1Nc1nc(C(F)(F)F)ccc1C(=O)N/N=C/c1ccc(N(C)C)cc1`, for which the growth was 12.4%.

For `O=C1NCCN1/N=C/c1c(Cl)nc2n1CCS2`, the growth is 72.2%.

As to `O=C(c1ccc(F)c(F)c1Nc1ccc(I)cc1F)N1CC(O)([C@@H]2CCCCN2)C1`, the growth was -18.9% (active).

Turning to `Cc1ccc(Cn2cc(COc3ccc4c5ccnc(C)c5n(CCCc5ccccc5)c4c3)nn2)cc1`, the growth was 77.6%.

In the case of `C=C1C(=O)O[C@H]2[C@H]1CC/C(COC(=O)CCCC(=O)OC/C1=C/CC[C@@]3(C)O[C@H]3[C@H]3OC(=O)C(=C)[C@@H]3CC1)=C\CC[C@@]1(C)O[C@@H]21`, the growth is -41.8% (active).

`Cn1ccnc1C(=O)/C=C/c1ccc(CC(=O)Nc2cc(C(F)(F)F)cc(C(F)(F)F)c2)cc1`: the growth was 16.1%.

As for `NC1(CO)COC(c2ccccc2)OC1` (stereo not given), the growth is 89.2%.

As for `FC(F)(F)c1ccc(-c2nc(-c3nc4cc(Cl)c(Cl)cc4[nH]3)c3ccccn23)cc1`, the growth was 104%.

On to `CC1(C)N=c2cc3c(cc2N1c1ccc(Cl)cc1)=Nc1ccccc1N3c1ccc(Cl)cc1`, for which the growth was -40.4% (active).

For the molecule `O=C(CN1C(=O)NC2NC(=O)NC21)N/N=C/c1ccc(Cl)cc1Cl` (stereo not given), the growth is 99.4%.

`CCCn1ccnc1C(O)c1ccc(OCc2ccccc2)c(OC)c1` (stereo not given): the growth was 96.7%.

With `CNC(=O)c1cn(C2CC2)c2cc(N3CCN(C(=O)c4cc(OC)c(OC)c(OC)c4)CC3)c(F)cc2c1=O`, the growth is 101%.

Turning to `COc1ccc(Cc2cnc(NC(=O)c3ccc4c(c3)OCCO4)s2)cc1`, the growth is -42.1% (active).

On to `CC(C)=CC/C=C(/C)[C@H]1CC[C@]2(C)[C@@H]1CC[C@@H]1[C@@]3(C)CC/C(=N/O)C(C)(C)[C@@H]3CC[C@]12C`, for which the growth was 5.9% [100 µM] (active).

With `Cc1ccc(Cl)cc1NC(=O)CCl`, the growth was 33%.

In the case of `CC(CCC(=O)O)[C@H]1CCC2C3C(=O)C[C@@H]4CC(=O)CC[C@]4(C)C3CC(=O)[C@@]21C` (stereo not given in full), the growth is 106%.

On to `O=S(=O)(NCC[C@@H]1C[C@H]1c1ccc2ccccc2c1)c1ccc(C(F)(F)F)cc1`, for which the growth is 96.5%.

For `CCOC(=O)/C=C/c1c(C)[nH]c(=O)[nH]c1=O`, the growth was 75.3%.

As for `CC1(C)CC[C@]23CC[C@]4(C)[C@H](CC[C@@H]5[C@@]6(C)C/C(=C/c7cccnc7)C(=O)C(C)(C)[C@@H]6CC[C@]54C)[C@H]2[C@H]1OC3=O`, the growth was -0.84% [100 µM] (active).

`O=C(Nc1ccc(Cl)cc1)N1CCN(c2ccc3nncn3n2)CC1`: the growth is -65.2% (active).

For the molecule `CC(C)(N)CO[C@H]1C[C@H]2CC[C@@]1(C)C2(C)C`, the growth is 111%.

Regarding `COc1ccc2c(c1)oc1c(C)c3c(c(C)c12)C(=O)N(CCOS(C)(=O)=O)C3=O`, the growth was 93.6%.

As to `COc1cc(Cl)ccc1C`, the growth was 107%.

For the molecule `CN1CCCN(C(c2ccccc2)c2ccc(Br)cc2)CC1` (stereo not given), the growth is 110%.

Take `Cc1ccc(NC2CC(=O)N(c3c(C)cc(C)cc3C)C2=O)c(C)c1` (stereo not given): the growth was 102%.
